Assay [1] is described as follows: antimalarial activity against Dd2 strain (AID 2302;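 active means growth inhibition above 50% at the single 2 µM test dose, taken to imply half-maximal potency below 2 µM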;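 further: 0% = DMSO untreated growth and 100% = chloroquine plus artemisinin killed control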). The conditions noted are these: P. falciparum Dd2 in RBCs, LDH growth readout, 72 h; at 2 µM; hits give high values.
A short description of assay [2]: HepG2 cytotoxicity, primary screen, cytotoxicity control for P. falciparum antimalarial project, cell-based, ATP luminescence (AID 2303;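 active means inhibition above 50%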;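 further: 0% = DMSO wells and 100% = digitonin-killed cells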). The conditions noted are these: HepG2 viability, 24-48 h, at 10 µM, hits give high values.
Assay [3] addresses L-lactate dehydrogenase (Plasmodium falciparum (isolate CDC / Honduras)) (UniProt Q27743). The experiment in a line: PfLDH activity inhibition – cell lysate, 3D7 strain, counter-screen for P. falciparum growth inhibition project (AID 2304).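 Further: 0% = vehicle and 100% = reference inhibitor.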 The conditions noted are these: P. falciparum 3D7 crude extract, LDH APAD/NBT absorbance; at 2 µM; hits give high values. In general terms: A counterscreen serves to expose hits that act by an unwanted route or on another target.

Assay [4] in a line: inhibition of 3D7 malaria parasite growth – strain 3D7 (AID 2306).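 Further: 0% = DMSO wells and 100% = chloroquine plus artemisinin control wells.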 The settings on record: P. falciparum 3D7 erythrocytic growth, LDH absorbance, 72 h; at 2 µM; hits give high values.
In assay [5] the target is Calcium-dependent protein kinase 1 (Plasmodium falciparum (isolate 3D7)) (UniProt P62344). The experiment in a line: PfCDPK1 kinase inhibitors, biochemical, TCAMS library (AID 1159585; cut-off not given, nearly all actives have IC50 up to about 0.98 µM;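 further: inhibitors leave more ATP so luminescence rises with inhibition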). The settings on record: recombinant PfCDPK1, Kinase-Glo ATP depletion luminescence. (In Kinase-Glo more light means more ATP remaining.)
Assay [6] concerns the target Plasmodium falciparum protein kinase 6 (PK6, PF3D7_1337100) (UniProt Q8IDW1). The experiment in a line: PfPK6 kinase inhibitors, biochemical, TCAMS library (AID 1159586). The settings on record: recombinant PfPK6, Kinase-Glo ATP depletion luminescence.
For assay [7], the target named is Protein kinase 7 (PK7), Plasmodium falciparum 3D7 (PF3D7_0213400) (UniProt Q7YTF7). Briefly: inhibition of Plasmodium PK7 catalytic activity – biochemical, TCAMS antimalarial set, Kinase-Glo luminescence (AID 1159587). The conditions noted are these: recombinant PfPK7, Kinase-Glo ATP depletion luminescence.
Assay [8] addresses Calcium-dependent protein kinase 4 (Plasmodium falciparum (isolate 3D7)) (UniProt Q8IBS5). The experiment in a line: PfCDPK4 kinase inhibitors, biochemical, TCAMS library (AID 1159588; cut-off not given, nearly all actives have IC50 up to about 0.91 µM). The settings on record: recombinant PfCDPK4, Kinase-Glo ATP depletion luminescence.

Unmarked numbers belong to inactive results. For some of these results: Measured potencies and affinities stand elsewhere. The source made the active and inactive calls. Unless noted, how the calls were made is not given here.

Sequence of Protein kinase 7 (PK7), Plasmodium falciparum 3D7 (PF3D7_0213400) (Q7YTF7 1-343): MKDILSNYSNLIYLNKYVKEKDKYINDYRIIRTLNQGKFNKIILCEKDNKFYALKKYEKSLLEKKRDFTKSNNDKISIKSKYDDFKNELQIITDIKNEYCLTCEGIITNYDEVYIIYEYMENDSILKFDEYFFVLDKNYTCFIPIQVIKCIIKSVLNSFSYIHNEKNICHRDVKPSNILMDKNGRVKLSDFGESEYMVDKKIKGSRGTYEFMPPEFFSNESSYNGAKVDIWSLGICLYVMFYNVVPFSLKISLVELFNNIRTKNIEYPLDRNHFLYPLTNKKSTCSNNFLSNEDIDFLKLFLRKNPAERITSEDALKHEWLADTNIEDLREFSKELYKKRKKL
Sequence of Calcium-dependent protein kinase 1 (Plasmodium falciparum (isolate 3D7)) (P62344 whole entry, looked up): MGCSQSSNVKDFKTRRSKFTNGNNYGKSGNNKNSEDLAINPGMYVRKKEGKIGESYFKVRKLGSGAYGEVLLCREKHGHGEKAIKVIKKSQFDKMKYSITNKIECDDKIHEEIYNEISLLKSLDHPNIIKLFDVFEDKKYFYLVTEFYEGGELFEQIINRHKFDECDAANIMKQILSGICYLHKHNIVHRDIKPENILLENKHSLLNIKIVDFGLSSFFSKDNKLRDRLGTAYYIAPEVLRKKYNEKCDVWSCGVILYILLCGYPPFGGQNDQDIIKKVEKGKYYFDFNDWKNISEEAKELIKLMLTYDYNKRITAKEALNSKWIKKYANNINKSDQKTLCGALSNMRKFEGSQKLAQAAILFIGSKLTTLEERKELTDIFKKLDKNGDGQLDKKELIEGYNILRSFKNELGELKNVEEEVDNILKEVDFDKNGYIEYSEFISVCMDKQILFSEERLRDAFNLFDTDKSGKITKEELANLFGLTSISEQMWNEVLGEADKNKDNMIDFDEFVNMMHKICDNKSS
Sequence of Plasmodium falciparum protein kinase 6 (PK6, PF3D7_1337100) (Q8IDW1 1-305): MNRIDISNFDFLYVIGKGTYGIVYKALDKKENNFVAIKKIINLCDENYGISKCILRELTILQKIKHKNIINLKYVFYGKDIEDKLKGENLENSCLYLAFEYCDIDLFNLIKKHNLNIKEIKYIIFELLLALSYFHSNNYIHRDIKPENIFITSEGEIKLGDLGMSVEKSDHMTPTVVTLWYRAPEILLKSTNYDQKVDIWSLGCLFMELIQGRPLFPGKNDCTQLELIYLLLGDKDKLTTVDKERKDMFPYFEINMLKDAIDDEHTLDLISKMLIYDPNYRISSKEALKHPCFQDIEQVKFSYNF
Sequence of L-lactate dehydrogenase (Plasmodium falciparum (isolate CDC / Honduras)) (Q27743 whole entry, looked up): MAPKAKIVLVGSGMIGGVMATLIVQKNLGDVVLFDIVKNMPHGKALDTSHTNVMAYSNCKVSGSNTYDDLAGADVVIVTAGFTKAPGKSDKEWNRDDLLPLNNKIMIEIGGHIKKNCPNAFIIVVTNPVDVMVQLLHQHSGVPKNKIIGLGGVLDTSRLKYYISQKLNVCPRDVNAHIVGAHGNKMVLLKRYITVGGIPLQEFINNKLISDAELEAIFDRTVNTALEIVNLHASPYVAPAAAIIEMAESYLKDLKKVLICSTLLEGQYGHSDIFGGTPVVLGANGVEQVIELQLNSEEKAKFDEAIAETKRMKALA
Sequence of Calcium-dependent protein kinase 4 (Plasmodium falciparum (isolate 3D7)) (Q8IBS5 whole entry, looked up): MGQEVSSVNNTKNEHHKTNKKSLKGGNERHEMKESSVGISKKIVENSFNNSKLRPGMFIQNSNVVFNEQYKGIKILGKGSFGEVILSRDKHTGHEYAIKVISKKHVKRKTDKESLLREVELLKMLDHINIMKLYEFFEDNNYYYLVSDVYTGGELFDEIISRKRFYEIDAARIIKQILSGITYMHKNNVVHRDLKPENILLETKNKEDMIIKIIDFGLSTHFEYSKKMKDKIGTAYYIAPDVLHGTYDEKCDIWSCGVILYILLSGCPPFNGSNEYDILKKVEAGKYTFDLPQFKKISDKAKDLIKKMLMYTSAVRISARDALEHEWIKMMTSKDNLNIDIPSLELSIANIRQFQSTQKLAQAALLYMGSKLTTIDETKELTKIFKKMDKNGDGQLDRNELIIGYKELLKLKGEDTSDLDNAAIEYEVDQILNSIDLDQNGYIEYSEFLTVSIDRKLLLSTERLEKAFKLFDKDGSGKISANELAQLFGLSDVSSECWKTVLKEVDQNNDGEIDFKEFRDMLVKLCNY

Regarding `Cc1cc(NC(=O)c2ccco2)ccc1OC1CCN(Cc2ccc(F)cc2)CC1`, the growth inhibition was 93% (active) in assay [1] and 96% (active) in assay [4]. Besides, the inhibition in assay [2] was 4%; in assay [3] it was -2%. In addition, the outcome in assay [5], in assay [6], in assay [7] and in assay [8] was inactive.
For the molecule `Cc1cnc(C(=O)Nc2cccc(-c3csc(-c4nc5ccccc5[nH]4)c3)c2)cn1`, the growth inhibition in assay [1] was 80% (active); in assay [4] it was 98% (active). In addition, the figures for the inhibition in assay [2] and in assay [3] were 31% and -1%, respectively. Further, the result in assay [5], in assay [6], in assay [7] and in assay [8] was inactive.
On to `COc1ccc(C=NNc2c3ccccc3nc3ccccc23)c2ccccc12`, for which the growth inhibition in assay [1] was 23%; in assay [4] it was 82% (active). Further, the results for the inhibition in assay [2] and in assay [3] were 9% and 2%, respectively. In addition, the result in assay [5], in assay [6], in assay [7] and in assay [8] was inactive.
In the case of `COc1cccc(Nc2nc(NCCO)c3ccccc3n2)c1`, the growth inhibition in assay [1] is 88% (active); in assay [4], 99% (active). The inhibition in assay [2] is 1%; in assay [3] it was -6%. Moreover, the result in assay [5], in assay [6], in assay [7] and in assay [8] was inactive.
As to `CN=C(NO)NCCN(C)C`, the growth inhibition is -5% in assay [1] and 88% (active) in assay [4]. The inhibition was -1% in assay [2] and -2% in assay [3]. Moreover, the result in assay [5], in assay [6], in assay [7] and in assay [8] was inactive.
Turning to `COc1nc2c(CCN3CC[C@@H](NCc4cc(C#N)c5c(c4)CCO5)[C@@H](O)C3)ccnc2cc1F`, the values for the growth inhibition in assay [1] and in assay [4] were 35% and 92% (active), respectively. Moreover, the inhibition in assay [2] is 21%; in assay [3], -1%. The outcome in assay [5], in assay [6], in assay [7] and in assay [8] was inactive.
In the case of `CN(Cc1ccncc1)C(Cc1ccccc1)C1CCN(Cc2ccc(O)c(Cl)c2)CC1` (stereo not given), the growth inhibition is 97% (active) in assay [1] and 96% (active) in assay [4]. Besides, the inhibition in assay [2] was 22%; in assay [3], -4%. Also, the outcome in assay [5], in assay [6], in assay [7] and in assay [8] was inactive.
Take `CC(CN1CCN(C)CC1)C(=O)Nc1ccc(-c2cccc(-c3nc4ccc(C(F)(F)F)cc4[nH]3)c2)cc1` (stereo not given): the growth inhibition in assay [1] was 96% (active); in assay [4] it was 99% (active). The inhibition in assay [2] was 16%; in assay [3], -6%. Moreover, the outcome in assay [5], in assay [6], in assay [7] and in assay [8] was inactive.
`CC(CNCc1cn(Cc2cc(Br)cc(Br)c2)c2ccccc12)CNc1cc(=O)c2ccccc2[nH]1` (stereo not given): the growth inhibition is 50% (active) in assay [1] and 100% (active) in assay [4]. Moreover, the inhibition was 10% in assay [2] and 6% in assay [3]. Besides, the outcome in assay [5], in assay [6], in assay [7] and in assay [8] was inactive.
Take `CCCCCCCN1CCC(CCNc2ccnc3ccc(OC)cc23)CC1`: the growth inhibition in assay [1] was 86% (active); in assay [4], 84% (active). Further, the inhibition in assay [2] is 5%; in assay [3], -2%. The outcome in assay [5], in assay [6], in assay [7] and in assay [8] was inactive.
Consider `FC(F)(F)c1ccc2nc(-c3ccc(-c4cccc(CN5CCCCC5)c4)cc3)[nH]c2c1`, for which the growth inhibition in assay [1] is 99% (active); in assay [4] it was 100% (active). In addition, the inhibition is 22% in assay [2] and 2% in assay [3]. In addition, the result in assay [5], in assay [6], in assay [7] and in assay [8] was inactive.
In the case of `Cc1nc2c(-n3cc(Cn4ccnc4)c4ccccc43)ncnc2n1-c1ccc(Cl)cc1Cl`, the growth inhibition in assay [1] is 29%; in assay [4] it was 89% (active). The inhibition is 16% in assay [2] and -5% in assay [3]. For the same molecule, the outcome in assay [5], in assay [6], in assay [7] and in assay [8] was inactive.
On to `CC(C)C[C@@H](/C=N/NC(N)=O)NC(=O)[C@H](CC(C)C)NC(=O)[C@H](CC(C)C)NC(=O)OCc1ccccc1`, for which the growth inhibition is 99% (active) in assay [1] and 100% (active) in assay [4]. Further, the figures for the inhibition in assay [2] and in assay [3] were 41% and -1%, respectively. Further, the result in assay [5], in assay [6], in assay [7] and in assay [8] was inactive.
`Cc1ccc(Nc2nc(NN=Cc3ccccc3[N+](=O)[O-])nc(Nc3ccc([N+](=O)[O-])cc3)n2)cc1C`: the growth inhibition in assay [1] was 81% (active); in assay [4] it was 101% (active). Moreover, the inhibition was 4% in assay [2] and 5% in assay [3]. Besides, the result in assay [5], in assay [6], in assay [7] and in assay [8] was inactive.
As for `CCOC(=O)c1cnc2c(C(F)(F)F)cccc2c1Nc1ccc(O)cc1`, the growth inhibition is 67% (active) in assay [1] and 96% (active) in assay [4]. The inhibition is -7% in assay [2] and 2% in assay [3]. Besides, the outcome in assay [5], in assay [6], in assay [7] and in assay [8] was inactive.
For the molecule `Cc1cccc(NC(=O)NC2CCN(CCCCCNC(=O)/C=C/c3ccc(Cl)c(Cl)c3)CC2)c1`, the growth inhibition was 21% in assay [1] and 101% (active) in assay [4]. Moreover, the figures for the inhibition in assay [2] and in assay [3] were 34% and -3%, respectively. Moreover, the result in assay [5], in assay [6], in assay [7] and in assay [8] was inactive.
With `CC(Cc1ccc(CNC(=O)c2ccc(CC(C)NCCc3cccc(Cl)c3)cc2)cc1)NCCc1cccc(Cl)c1` (stereo not given), the growth inhibition in assay [1] was 66% (active); in assay [4], 99% (active). For the same molecule, the inhibition in assay [2] is 99% (active); in assay [3], -2%. Moreover, the result in assay [5], in assay [6], in assay [7] and in assay [8] was inactive.
As for `CC1(C)C(=O)Nc2ccccc2N1C(=O)CN1CCN(c2ccccc2O)CC1`, the growth inhibition was 72% (active) in assay [1] and 92% (active) in assay [4]. In addition, the inhibition is 7% in assay [2] and 0% in assay [3]. The result in assay [5], in assay [6], in assay [7] and in assay [8] was inactive.
Regarding `C#CCNCc1ccc(-c2cccc(-c3nc4c(C)cccc4[nH]3)c2)cc1`, the growth inhibition in assay [1] was 32%; in assay [4], 100% (active). Besides, the inhibition in assay [2] is -4%; in assay [3] it was 2%. Further, the outcome in assay [5], in assay [6], in assay [7] and in assay [8] was inactive.
Consider `CCNc1cc(C(=O)N[C@@H](Cc2ccccc2)[C@H](O)CNCCc2cccc(C(F)(F)F)c2)cc(N2CCCC2=O)c1`, for which the growth inhibition in assay [1] is 93% (active); in assay [4] it was 96% (active). The inhibition in assay [2] is 7%; in assay [3] it was 1%. Moreover, the outcome in assay [5], in assay [6], in assay [7] and in assay [8] was inactive.

Broadly, the inhibition is the drop in the measured response relative to a control, in per cent.

These data come from PubChem BioAssay.
